# Laboratory results: PubChem BioAssay AID504913 (The Scripps Research Institute Molecular Screening Center, 2011)
# This is one part of the list. A number with no mark means an inactive call. Cut-off read from the data, not from the text of the source: active = activation above about 18%; inactive = the rest.
# Assay: activation of mu-delta opioid heterodimer signal – cell-based, luminescence, counter-screen for HTR5A agonist project (AID 504913)
# Details: U2OS counter-screen cells, complementation luminescence, 3 h; at 9.3 µM; active compounds read high
structure (smiles),measurement,value
CCCCCCCCCCCCn1ccc(=N)cc1,activation,2.92%
